Data reported in PubChem BioAssay AID1259418 (Broad Institute, 2018).
The campaign covered roughly 3,400 compounds. About 840 (25%) were called active. Another 11% or so got no clear call; they are omitted. Only a sample is shown. Entries with a potency or affinity are not part of this list. A number with no mark means an inactive call.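 The calls were made as follows: active = fitted half-maximal concentration of signal decrease at or below twice the sample's top tested concentration; inconclusive = flat curve between -70 and -30 percent, or poor fit; inactive = flat within 30 percent, signal rise, or potency above limit.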

experiment: inhibitors of Toxoplasma growth in IFN-γ-primed HeLa – cell-based, ME49Luc, luciferase, 72 h, dose response (AID 1259418); conditions: T. gondii ME49Luc in IFN-y HeLa, hits give low values, -100% = high-dose IFN-γ control wells; at 19.5 µM unless noted

| Compound | max activity |
| --- | --- |
| COc1cccc(C(=O)Nc2ccc(-c3nc(-c4cc(C)ccc4C)co3)cc2)c1 | 7.15% [at 0.16 µM] |
| Cc1nnc(N2C[C@@H](Oc3ncccc3F)[C@@H]3OCCC[C@@H]32)s1 | 9.8% |
| COc1ccc(-c2nc3c(s2)CN(S(=O)(=O)c2ccc(C)cc2)CC3)cc1 | 9.64% [at 10 µM] |
| COc1cccc(-c2nc3c(s2)CN(S(=O)(=O)c2ccc(C)c(C)c2)CC3)c1 | -17.2% [at 10 µM] |
| COc1ccc(S(=O)(=O)N2CCc3nc(-c4ccc(C)cc4)sc3C2)cc1 | -4.65% [at 2.6 µM] |
| COc1ccc(-c2nc3c(s2)CN(S(=O)(=O)c2ccc(OC)cc2)CC3)cc1 | 12.4% |
| Cc1ccc(C)c(-c2coc(-c3ccc(NC(=O)COc4ccc(F)cc4)cc3)n2)c1 | 15.1% |
| N#Cc1ccc(S(=O)(=O)N2CCC(N3CCOCC3)CC2)cc1 | -17.4% [at 0.35 µM] |
| CCc1ccccc1NC(=O)CN1CCC2(CC1)N=C(c1ccc(Cl)cc1)C(=O)N2 | 13% |
| Cc1nc(-c2ccc(F)cc2)sc1-c1ccc(SCc2ccc(C(F)(F)F)cc2)nn1 | 6.62% [at 0.68 µM] |
| COc1ccccc1NC(=O)CN1CCC2(CC1)N=C(c1ccc(F)cc1)C(=O)N2 | 11.3% |
| Cc1ccc(N(Cc2nc(-c3ccc(OC(C)C)cc3)oc2C)S(=O)(=O)c2cccs2)cc1 | -11.4% [at 0.68 µM] |
| Cc1oc(-c2ccccc2)nc1CN(c1ccccc1)S(=O)(=O)c1cccs1 | 8.04% [at 0.68 µM] |
| Cc1ccc(-c2nc(CN(c3ccc(C)cc3)S(=O)(=O)c3cccs3)c(C)o2)cc1 | 12.6% [at 0.16 µM] |
| COc1ccccc1-c1nc(CSc2nc3c(c(=O)[nH]2)CN(Cc2ccc(F)cc2)CC3)c(C)o1 | 38.6% [at 5 µM] |
| Cc1ccc2c(c1C)-n1cccc1C1(CCN(C(=O)c3cccc(N(C)C)c3)CC1)N2 | -17.3% [at 0.35 µM] |
| COCCC(=O)N1C[C@H](OCc2ccccn2)[C@@H]2COC[C@@H]21 | 46.2% |
| COc1ccc(CCC(=O)N2CCC[C@@H]2C(=O)NCCc2csc(-c3ccccc3)n2)cc1 | 15.9% [at 2.6 µM] |
| COCCN1CCc2nc(SCc3nc(-c4ccc(C)cc4)oc3C)[nH]c(=O)c2C1 | -13.7% [at 2.6 µM] |
| COc1ccc(-c2nc(Cn3nnc(-c4nc(-c5cccc(C(F)(F)F)c5)no4)c3C)c(C)o2)cc1 | -6.58% [at 5 µM] |
| CCOc1ccc(NC(=O)Nc2ccc(-c3nc(-c4cccc(Br)c4)co3)cc2)cc1 | 4.75% [at 10 µM] |
| COc1cccc(-c2nc3c(s2)CN(S(=O)(=O)c2ccc(F)cc2)CC3)c1 | 19.6% |
| COc1ccc(-c2nc(Nc3cc(F)ccc3F)c3ccccc3n2)cc1 | 38% |
| COc1ccc(-c2nc3c(s2)CN(S(=O)(=O)c2ccc(CC(C)C)cc2)CC3)cc1 | -5.7% [at 10 µM] |

| Compound | max activity |
| --- | --- |
| CCOC(=O)C1CCC(CNC(=O)Nc2ccc(-c3nc(-c4cc(C)ccc4C)co3)cc2)CC1 (configuration not stated) | 10.8% [at 0.16 µM] |
| Cc1cc(C2CCCN2C(=O)Cn2nc(C(F)(F)F)cc2C)on1 (configuration not stated) | 9.62% [at 0.16 µM] |
| Cc1ccc(-c2coc(-c3ccc(NC(=O)NC4CCCC4)cc3)n2)c(C)c1 | 13.7% |
| Cc1nc(OCC(=O)Nc2ccccc2F)c2ccccc2n1 | 19.1% [at 0.16 µM] |
| COCCN1CCc2nc(SCc3nc(-c4cccc(C)c4)oc3C)[nH]c(=O)c2C1 | 12% [at 0.16 µM] |
| CCN1CCn2c(-c3cccc(F)c3)cnc2C12CCN(c1ncccn1)CC2 | 40.4% |
| Cc1ccc(C)c(NC(=O)CN2CCC3(CC2)N=C(c2cccc(F)c2)C(=O)N3)c1 | -32.1% |
| COc1ccc(-c2nc(NC(C)c3ccccc3)c3ccccc3n2)cc1 (configuration not stated) | 18.4% [at 5 µM] |
| COc1ccc(C(=O)N2CCC3(CC2)Nc2ccc(C)c(C)c2-n2cccc23)c(OC)c1 | -29.7% [at 0.16 µM] |
| Cc1ccc(C)c(-c2coc(-c3ccc(NC(=O)c4ccc(Br)o4)cc3)n2)c1 | 9.77% [at 10 µM] |
| COCCN1CCc2c(cnc(-c3cccnc3)c2C(=O)O)C1 | 17.7% [at 2.6 µM] |
| COc1ncccc1NC(=O)c1cc(-c2cnc(N3CCCC3)nc2)cn1CC1CC1 | 6% |
| O=C(NCc1ccc(F)cc1F)c1cc(-c2cnc(N3CCCC3)nc2)cn1CC1CC1 | -11.3% [at 0.038 µM] |
| CN1C(=O)CCc2cc(NC(=O)c3cccnc3)ccc21 | -16.3% [at 0.16 µM] |
| COC(=O)[C@@H]1C[C@@H](N(C)C)CN1S(=O)(=O)c1c(C)ccc2nsnc12 | 25.5% |
| Cc1ccc(-c2coc(-c3ccc(NC(=O)COc4ccc(F)cc4)cc3)n2)cc1 | -52.1% [at 0.68 µM] |
| O=C(NCc1ccc(F)cc1)Nc1ccc(-c2nc(-c3ccccc3)co2)cc1 | 16.3% [at 1.35 µM] |
| CCOC(=O)C1CCN(C(=O)c2ccc(-c3csc(C4CC4)n3)cc2)CC1 | 40.1% |
| COc1ccc(C(=O)N2CCC(C(=O)NCCc3csc(-c4ccccc4)n3)CC2)cc1 | 12.2% [at 0.16 µM] |
| COc1cccc(C(=O)N2CCC(C(=O)NCCc3csc(-c4ccccc4)n3)CC2)c1 | -23.1% |
| COc1ccc(-c2nc(N3CCN(c4cccc(C)c4)C(C)C3)c3ccccc3n2)cc1 (configuration not stated) | 60.7% |
| Cc1ccc(-c2nc(Cn3nnc(-c4nc(-c5ccc(C(F)(F)F)cc5)no4)c3C)c(C)o2)cc1 | 11.8% [at 0.35 µM] |
| CCc1nc(OCC(=O)Nc2ccccc2C)c2ccccc2n1 | 13% [at 0.16 µM] |
